This is a sample that favours compounds with a hit; in the whole collection about 6.3% have one here.
RORg inh – blocks mouse ROR gamma transcriptional activity; P51450; Drosophila S2 Gal4-RORgamma UAS-luciferase reporter, 20 h; Potency, µM (top dose mostly 53.6 µM), without a hit: at the top dose activity change, negative = inhibition, most hits filed as inhibitors; 5.4% of 310,000 active; further: on the % scale 0 is the no-effect control and ±100 the full control effect; nearly all actives have a fitted effect of over 60% in size
Target sequence (P51450 whole entry, looked up, the tested form may be a part): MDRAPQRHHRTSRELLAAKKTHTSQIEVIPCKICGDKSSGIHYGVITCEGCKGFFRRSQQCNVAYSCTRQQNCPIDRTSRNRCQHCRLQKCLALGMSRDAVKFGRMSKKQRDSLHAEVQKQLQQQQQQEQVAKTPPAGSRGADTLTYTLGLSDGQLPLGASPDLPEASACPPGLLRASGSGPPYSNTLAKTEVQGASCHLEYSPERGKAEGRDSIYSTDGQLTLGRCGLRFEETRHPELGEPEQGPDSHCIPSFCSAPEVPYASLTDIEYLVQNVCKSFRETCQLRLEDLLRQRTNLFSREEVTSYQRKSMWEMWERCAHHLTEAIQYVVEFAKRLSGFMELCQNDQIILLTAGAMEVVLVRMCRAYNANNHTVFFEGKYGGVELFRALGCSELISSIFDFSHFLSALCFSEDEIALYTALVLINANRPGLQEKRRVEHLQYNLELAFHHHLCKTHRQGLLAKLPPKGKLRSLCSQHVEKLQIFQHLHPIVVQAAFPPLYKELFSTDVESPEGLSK
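In this cell-based reporter format, copper sulfate (700 uM final) drives Gal4–ROR gamma fusion expression from a metallothionein promoter in Drosophila Schneider cells; compounds preincubated 1 hr, reporter read after 20 hr at ambient temperature.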
HepG2 viability – HepG2 cytotoxicity, counter-screen for TGF-b inhibitors. HepG2 CAGA-GFP viability, ATP luminescence, 18 h. Potency, µM (highest dose often 46.1 µM), for inactives: at the highest dose activity change, negative = cytotoxicity, actives largely listed as cytotoxic. 0.76% of 410,000 active
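CellTiter-Glo luminescence gave cytotoxicity after 18 hours at 37 degrees C. The cells were HepG2 CAGA-GFP in 1% FBS DMEM, stimulated with 500 pg/mL TGF-beta after compound addition. %Activity was normalised to no-cell wells (complete cell-killing) and DMSO (no toxicity), and curves were fitted and classified.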
S2 tox – cell viability loss in ATXN counter-screen. S2 cells (HEK-293 line with an ATXN2-luciferase reporter) viability, CellTiter-Fluor protease fluorescence, 24 h. Potency, µM (doses to about 56.7 µM), usual class: cytotoxic. 0.49% of 400,000 active. AID 651635; further: nearly all actives have a fitted effect of over 40% in size
ATXN2 expr inh – ATXN2 expression inhibition. 0.72% of 360,000 active. Potency, µM (series often up to 57 µM), inactives show at the top dose activity change, negative = inhibition, most hits filed as inhibitors. HEK-293 ATXN2-luciferase reporter, luminescence, 24 h. AID 1745845; further: on the % scale 0 is the no-effect control and ±100 the full control effect; nearly all actives have a fitted effect of over 55% in size
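qHTS (up to 57 uM final) was run with 24 h compound exposure of reporter cells at 37 °C. Each well was multiplexed: SteadyGlo luminescence measured ATXN2-luciferase expression after a fluorogenic Gly-Phe-AFC viability readout (25 uM final).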
Gal4-VP16 FLuc – inhibits Gal4-VP16 luciferase reporter, ROR gamma counter-screen | AID 2546 | Potency, µM (top dose mostly 53.6 µM), inactives show at the highest dose activity, negative = inhibition, usual class: inhibitors | Drosophila S2 Gal4-VP16 UAS-luciferase, luminescence, 20 h | 3.5% of 310,000 active;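 further: Gal4-VP16 expression switched on by copper sulfate through the metallothionein promoter; on the % scale 0 is the no-effect control and ±100 the full control effect; nearly all actives have a fitted effect of over 50% in size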
TGFb inhibitor – inhibitors of TGF-b signaling; HepG2 CAGA-GFP TGF-b/SMAD3 reporter, GFP fluorescence, 18 h; TGF-beta stimulated, 500 pg/mL final; AID 588855; 1.2% of 410,000 active; Potency, µM (titrated, usually from 46.1 µM), for the others: at the top dose activity, negative = inhibition, usual class: inhibitors; further: on the % scale 0 is the no-effect control and ±100 the full control effect; nearly all actives have a fitted effect of over 65% in size
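HEPG2 CAGA-GFP, 1000 cells/well; 2 h settle, 37 C; cpd via pin tool; TGF-b 500 pg/mL final; 18 h, 37 C; GFP imaging ex488/em500-530; %Activity normalised to -TGF-b and +DMSO controls; CRC fit, curve class.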
Starred values were filed as active, the others as inactive; i = inactive; ? = inconclusive; · = no result given; [ ] = remark or other dose. The call rests on the fitted dose curve; in most records, active means well fitted curve in the direction sought with a large enough effect; inconclusive means small, poorly fitted or top-dose-only effect, or another doubt; inactive means no such curve, though single readings can be large; an effect the other way counts as inactive or inconclusive. Potency means the concentration at half of the fitted maximal effect.

SMILES	RORg inh	HepG2 viability	S2 tox	ATXN2 expr inh	Gal4-VP16 FLuc	TGFb inhibitor
Cc1cc(-c2ncc(CC(=O)Nc3ccc(-c4cnccn4)cn3)cc2C)ccn1	·	·	·	-18.1%	·	·
COc1cccc(-c2csc(N3CCN(C(=S)Nc4ccccc4C)CC3)n2)c1	7.08µM*	-8.6%	i	·	?	?
Cc1nnc2c3ccccc3nc(N3CCN(c4cccc(Cl)c4)CC3)n12	·	-32.3%	·	·	·	?
CCCNC(=O)C1(C)CCN(C(=O)c2ccc(F)c(Cl)c2)C1 (centres undefined)	·	-1.5%	i	5.2%	·	26.1%
O=c1c(Cl)c(N/N=C/c2ccc(Cl)cc2)cnn1-c1ccccc1	?	14.1µM*	?	·	-16.2%	?
Cc1cn2c(=O)cc(COC(=O)c3cccc(NC(=O)c4ccccc4C)c3)nc2s1	·	-1.6%	·	·	·	2.5%
CCC(=O)NC(c1ccc(OC)cc1)c1c(O)ccc2ccccc12 (centres undefined)	-19.6%	-16.6%	?	·	-4.5%[10 µM]	-24.0%
O=C(N/N=C/c1ccccn1)c1ccco1	-17.7%	1.9%	i	19.3%	-9.2%	4.5%
Cc1ccccc1NC(=S)NCC1CCC(CNC(=S)Nc2ccccc2C)CC1 (centres undefined)	15.7%	-0.5%	i	-13.0%	-3.7%	-3.4%
CN(C)CCNc1ncnc2c1sc1nc(-c3ccccc3)c3c(c12)CCCC3	?	14.1µM*	·	31.6µM*	2.82µM*	?
C#Cc1cccc(Nc2nc(NCc3ccccc3OC)nc3ccsc23)c1	·	-53.8%	20µM*	20µM*	·	11.2µM*
Oc1ccc(/C=N/Nc2ccc(C(F)(F)F)cn2)c(O)c1	?	·	·	·	-27.2%	·
Cc1ccc(NC(=O)c2sc3ccccc3c2Cl)nc1	?	3.6%	i	-1.7%	?	2.9%
COc1ccc(-c2cc(C)cc3c2OC(CNC(=O)c2cc(C(C)C)on2)C3)nn1 (centres undefined)	·	·	i	·	·	·
COC(=O)c1c(N)sc(C(=O)NCCc2ccccc2)c1C	2.51µM*	-35.5%	i	3.55µM*	4.47µM*	0.1%
C=CCNC(=O)c1cc(Cl)ccc1Cl	-10.0%	-2.2%	i	1.7%	-7.5%	3.1%
Cn1nc(-c2ccc(Cl)cc2)c2cc(C(=O)N3CCN(c4ccccc4)CC3)sc21	1.0%	-17.3%	i	5.7%	7.5%	-0.9%
O=C(N/N=C/c1ccc(Br)o1)c1cc([N+](=O)[O-])cc([N+](=O)[O-])c1	1.58µM*	-11.9%	i	·	4.47µM*	-3.1%
CCN1CCN(c2cc(C)c3cc(NC(=O)c4cccnc4Cl)ccc3n2)CC1	12.1%	2.8%	i	6.1%	2.4%	26.0%
CCOC(=O)c1sc(-c2ccc(C)cc2)c(C#N)c1C	16.2%	4.3%	i	1.5%[11.3 µM]	5.0%	1.2%
CCOC(=O)c1cnc(Nc2nc3ccccc3o2)nc1CSC(=S)N(CC)CC	0.562µM*	-21.1%	i	-4.0%	0.562µM*	?
O=C(c1ccc(N2CCN(C(=O)c3ccc(F)c(F)c3)CC2)cc1)c1cccc(F)c1	1.78µM*	-8.3%	i	?	?	?
O=C(O)c1cccc(Nc2ccc([N+](=O)[O-])c3nonc23)c1	-10.8%	5.7%	15.8µM*	4.8%	-2.8%	3.3%
S=C(NN=C(C1CC1)C1CC1)Nc1ccccc1	11.2µM*	-2.0%	i	21.4%	17.8µM*	-3.7%
N/C(=N\OC(=O)c1ccc(Cl)cc1Cl)c1ccccn1	7.08µM*	-45.0%	i	?	?	-12.7%

Screening data: PubChem, National Center for Advancing Translational Sciences (NCATS)
